Data on eight molecules can be found in PubChem BioAssay (NCI).

Compounds without any hit were thinned out: in the full panel of roughly 83,000, 20% have a hit.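 For each line, cells grew in 96-well plates with the test compound present at a single concentration for 48 hours.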 A number with no mark means an inactive call. Calls of active or inactive are those of the source. Rule for the calls: active = growth percent below 10; inactive = the rest.

What all share (assay): NCI-60 one-dose screen, 48 h (100 = growth as untreated, 0 = no growth, -100 = all killed)
Holding throughout (settings): 10 µM

Assay [1] deals with SK-MEL-2 melanoma.
Assay [2] deals with EKVX NSCLC.
Assay [3] relates to SN12C renal.
In assay [4] the test system is UO-31 renal.
In assay [5] the test system is TK-10 renal.
The test system of assay [6] is ACHN renal.
In assay [7] the test system is CAKI-1 renal.
In assay [8] the test system is CCRF-CEM leukemia.
The subject of assay [9] is MOLT-4 leukemia.
The subject of assay [10] is OVCAR-8 ovarian.
In assay [11] the test system is OVCAR-5 ovarian.
Assay [12] relates to OVCAR-4 ovarian.
The subject of assay [13] is SK-OV-3 ovarian.
In assay [14] the test system is IGROV1 ovarian.
The subject of assay [15] is OVCAR-3 ovarian.
For assay [16], the system named is HS 578T breast.
In assay [17] the test system is NCI/ADR-RES ovarian.
Assay [18] relates to SR leukemia.

As for `N#CC1=CC2CN(Cc3ccccc3)C1C1C(=O)N(c3ccccc3)C(=O)C21` (configuration not stated), the growth was 105% in assay [1]; 94.7% in assay [2]; 100% in assay [3]; 74.7% in assay [4]; 96.2% in assay [5]; 103% in assay [6]. Moreover, the growth is 101% in [7]; 97.2% in [8]; 89.5% in assay [9]; 98.2% in [10]; 101% in assay [11]; 93.2% in assay [12]. Moreover, the growth in assay [13] was 97%; in [14], 103%; in assay [15], 111%; in assay [16], 101%; in assay [17] it was 91.6%.
Consider `Nc1ccccc1NC(=O)c1ccc(CCCC(=O)Nc2ccc(C3CC3N)cc2)cc1` (configuration not stated), for which the growth in assay [1] is -4.46% (active); in assay [2], 53.5%; in assay [3], 43.8%; in assay [4], 62.8%; in assay [5], 8.6% (active); in assay [6] it was 52%. Moreover, the growth was 96.2% in assay [7]; 22.6% in assay [9]; 31.5% in [18]; 17.3% in [10]; 33.1% in assay [11]; 49.7% in [12]. The growth in assay [13] was 32.4%; in assay [14], 44.3%; in assay [15], 25.4%; in assay [16], 36.7%; in assay [17], 98.6%.
`Cc1c2cnccc2c(C)c2c1oc1ccccc12`: the growth is 112% in [1]; 38.3% in [2]; 69.1% in [3]; 40.4% in [4]; 48.4% in assay [5]; 58.6% in [6]. Also, the growth was 66% in assay [7]; 62.8% in assay [8]; 3.5% (active) in assay [9]; 21.2% in assay [18]; 71.1% in assay [10]; 82.4% in [11]. The growth in assay [12] was 98.9%; in assay [13] it was 71.2%; in [14] it was 78.8%; in [15], 98.1%; in assay [16], 53.7%; in assay [17] it was 73.7%.
With `O=C(CCCNC(=O)c1nc(-c2ccccc2)n(-c2ccccc2)n1)NO`, the growth was 97.9% in [1]; 96.8% in assay [2]; 101% in [3]; 94.5% in assay [4]; 85.9% in assay [5]; 114% in [6]. The growth in assay [7] was 98%; in assay [9] it was 101%; in assay [18] it was 106%; in [10], 96.9%; in assay [11], 118%; in assay [12] it was 118%. Besides, the growth in [13] was 97%; in assay [14], 101%; in [15] it was 108%; in [16] it was 105%; in assay [17], 109%.
In the case of `C=C/C(C)=C/C[C@]1(C)[C@H](C)[C@@H](OC(=O)CCC)[C@H](O)[C@@]23C(=C[C@H](OC)C[C@@H]12)[C@@H](OC(=O)CCC)O[C@H]3OC(C)=O`, the growth is -70.5% (active) in assay [1]; -33.7% (active) in assay [2]; -51.9% (active) in assay [3]; -90.7% (active) in [4]; -95.1% (active) in assay [5]; -94.4% (active) in assay [6]. Also, the growth in assay [7] was 0.0055% (active); in assay [9] it was -12.8% (active); in [18], -20.2% (active); in [10], -60.4% (active); in assay [11] it was -41.3% (active); in [12], -2.11% (active). Further, the growth is -89.7% (active) in [13]; -9.72% (active) in [14]; -86.5% (active) in assay [15]; -31.5% (active) in assay [16]; -20.4% (active) in [17].
Turning to `O=C1c2c(c3c4ccccc4n(CCCCCCN4CCOCC4)c3c3[nH]c4ccccc4c23)C(=O)N1O`, the growth in assay [1] was 110%; in [2] it was 82.4%; in assay [3], 75.8%; in assay [4] it was 9.13% (active); in [5] it was 111%; in assay [6], 92.6%. Besides, the growth was 96.7% in [7]; 66.3% in assay [9]; -26.2% (active) in [18]; 3.72% (active) in [10]; 127% in assay [11]; 103% in assay [12]. The growth in assay [13] is 93%; in assay [14], 40.6%; in assay [15], 88.7%; in assay [16] it was 106%; in [17], 43.9%.
Consider `O=C(Nc1ccccc1)Nc1ncnc2c1ncn2-c1ccccc1`, for which the growth in assay [1] is 104%; in [2], 78.5%; in assay [3] it was 83.3%; in assay [4] it was 69.4%; in assay [5] it was 75.2%; in assay [6], 22.2%. Further, the growth in assay [7] is 82.5%; in assay [9], 94.1%; in assay [18] it was 70.8%; in assay [10], 55.3%; in assay [11], 83.2%; in [12] it was -3.77% (active). Also, the growth in [13] was 44.3%; in assay [14], 78.5%; in [15] it was 73.7%; in assay [16], 50.1%; in [17] it was 66.1%.
As for `CCCCCCCCCCCCCCCCCC[n+]1ccc2c(C)c3c(c(C)c2c1)c1cc(O)ccc1n3CC`, the growth in assay [1] is -33.1% (active); in assay [2], 19.5%; in assay [3], 1.79% (active); in assay [4], 39.8%; in assay [5], 17.8%; in assay [6], 25.7%. Further, the growth is 71.1% in assay [7]; 19% in assay [9]; 12.2% in [18]; 7.3% (active) in assay [10]; 42.5% in assay [11]; 18.2% in assay [12]. In addition, the growth in assay [13] was 22.2%; in assay [14], 6.43% (active); in assay [15], 4.31% (active); in [16], 9.04% (active); in assay [17], 72.3%.
